Measured values from PubChem BioAssay AID1159580 (chemical genetic matrix, 2015).
The campaign covered roughly 5,500 compounds. About 2,000 (36%) were called active. About 18% were inconclusive and are not listed. Rule as the data show it: active = normalized growth mostly below about 0.91 (no sharp cut-off); inconclusive = no clear call, values can overlap the other calls; inactive = mostly above about 0.92. The list shows a part of the results.

Assay: chemical genetic growth profiling, strain panel (AID 1159580);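 also: tested at 20 µM; growth read once vehicle control cultures reached saturation at 30 °C; 1 = growth at the plate median or of vehicle wells; lower values mean less growth of the strain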
Settings: growth OD

Measured: normalized growth

CC(C(=O)O)c1ccc2c(c1)[nH]c1ccc(Cl)cc12 (configuration not stated)
inactive: S. cerevisiae deletion strains, locus YJR075W, strain HOC1, hits give low values 1.01 | S. cerevisiae deletion strains, locus YKL009W, strain mrt4, hits give low values 0.975 | S. cerevisiae deletion strains, locus YKL068W, hits give low values 0.964 | S. cerevisiae deletion strains, locus YKL085W, strain MDH1 (second series), hits give low values 0.95 | S. cerevisiae deletion strains, locus YKL085W, strain MDH1, hits give low values 0.95 | S. cerevisiae deletion strains, locus YKL160W, strain elf1, hits give low values 0.941 | S. cerevisiae deletion strains, locus YKL190W, strain CNB1, hits give low values 1.01 | S. cerevisiae deletion strains, locus YKR001C, strain vps1, hits give low values 0.937 | S. cerevisiae deletion strains, locus YKR026C, strain gcn3, hits give low values 0.983 | S. cerevisiae deletion strains, locus YKR091W, strain srl3, hits give low values 0.988 | S. cerevisiae deletion strains, locus YLL001W, strain dnm1, hits give low values 1 | S. cerevisiae deletion strains, locus YLL026W, hits give low values 0.978 | S. cerevisiae deletion strains, locus YLL041C, strain sdh2, hits give low values 1 | S. cerevisiae deletion strains, locus YLR027C, strain aat2, hits give low values 0.992 | S. cerevisiae deletion strains, locus YLR039C, strain RIC1, hits give low values 0.977 | S. cerevisiae deletion strains, locus YLR058C, strain SHM2, hits give low values 1 | S. cerevisiae deletion strains, locus YLR102C, strain apc9, hits give low values 0.991 | S. cerevisiae deletion strains, locus YLR221C, strain rsa3, hits give low values 0.986 | S. cerevisiae deletion strains, locus YLR258W, strain gsy2, hits give low values 0.976 | S. cerevisiae deletion strains, locus YLR262C, strain YPT6 (second series), hits give low values 0.94 | S. cerevisiae deletion strains, locus YLR262C, strain YPT6, hits give low values 0.989 | S. cerevisiae deletion strains, locus YLR268W, strain sec22, hits give low values 0.992 | S. cerevisiae deletion strains, locus YLR320W, strain mms22, hits give low values 0.937 | S. cerevisiae deletion strains, locus YLR330W, strain CHS5, hits give low values 0.998 | S. cerevisiae deletion strains, locus YLR342W, strain FKS1 (second series), hits give low values 0.987 | S. cerevisiae deletion strains, locus YLR342W, strain FKS1, hits give low values 0.966 | S. cerevisiae deletion strains, locus YLR357W, strain rsc2, hits give low values 0.923 | S. cerevisiae deletion strains, locus YLR370C, strain arc18, hits give low values 0.972 | S. cerevisiae deletion strains, locus YLR371W, strain rom2, hits give low values 0.984 | S. cerevisiae deletion strains, locus YLR384C, strain iki3, hits give low values 0.964 | S. cerevisiae deletion strains, locus YLR418C, strain cdc73, hits give low values 0.962 | S. cerevisiae deletion strains, locus YML016C, strain PPZ1, hits give low values 1.01 | S. cerevisiae deletion strains, locus YML032C, strain rad52, hits give low values 0.965 | S. cerevisiae deletion strains, locus YML120C, strain ndi1, hits give low values 0.985 | S. cerevisiae deletion strains, locus YML124C, strain tub3, hits give low values 0.981 | S. cerevisiae deletion strains, locus YMR058W, strain fet3, hits give low values 1 | S. cerevisiae deletion strains, locus YMR078C, strain ctf18, hits give low values 0.983 | S. cerevisiae deletion strains, locus YMR125W, strain sto1, hits give low values 0.969 | S. cerevisiae deletion strains, locus YMR129W, hits give low values 0.995 | S. cerevisiae deletion strains, locus YMR205C, strain PFK2, hits give low values 0.962 | S. cerevisiae deletion strains, locus YMR223W, strain ubp8, hits give low values 0.975 | S. cerevisiae deletion strains, locus YMR231W, strain pep5, hits give low values 0.957 | S. cerevisiae deletion strains, locus YMR263W, strain SAP30, hits give low values 1.02 | S. cerevisiae deletion strains, locus YMR307W, strain GAS1, hits give low values 0.996 | S. cerevisiae deletion strains, locus YNL067W, strain RPL9B, hits give low values 1.03 | S. cerevisiae deletion strains, locus YNL071W, strain lat1, hits give low values 0.982 | S. cerevisiae deletion strains, locus YNL128W, strain TEP1, hits give low values 1 | S. cerevisiae deletion strains, locus YNL153C, strain GIM3, hits give low values 1.03 | S. cerevisiae deletion strains, locus YNL209W, strain ssb2, hits give low values 0.988 | S. cerevisiae deletion strains, locus YNL233W, strain BNI4, hits give low values 1.02 | S. cerevisiae deletion strains, locus YNL248C, strain rpa49, hits give low values 0.963 | S. cerevisiae deletion strains, locus YNL271C, strain bni1, hits give low values 0.942 | S. cerevisiae deletion strains, locus YNL298W, strain CLA4, hits give low values 0.91 | S. cerevisiae deletion strains, locus YNL307C, strain MCK1, hits give low values 0.963 | S. cerevisiae deletion strains, locus YNL322C, strain KRE1, hits give low values 1.01 | S. cerevisiae deletion strains, locus YNR049C, strain mso1, hits give low values 0.988 | S. cerevisiae deletion strains, locus YNR052C, strain pop2, hits give low values 0.97 | S. cerevisiae deletion strains, locus YOL006C, strain TOP1, hits give low values 1.07 | S. cerevisiae deletion strains, locus YOL012C, strain htz1 0.756 | S. cerevisiae deletion strains, locus YOL147C, strain pex11, hits give low values 0.974 | S. cerevisiae deletion strains, locus YOR001W, strain rrp6, hits give low values 1 | S. cerevisiae deletion strains, locus YOR061W, strain CKA2, hits give low values 1 | S. cerevisiae deletion strains, locus YOR069W, strain VPS5, hits give low values 1.01 | S. cerevisiae deletion strains, locus YOR070C, strain gyp1, hits give low values 0.981 | S. cerevisiae deletion strains, locus YOR080W, strain dia2, hits give low values 1 | S. cerevisiae deletion strains, locus YOR083W, strain WHI5, hits give low values 0.898 | S. cerevisiae deletion strains, locus YOR106W, strain vam3, hits give low values 0.925 | S. cerevisiae deletion strains, locus YOR136W, strain idh2, hits give low values 0.963 | S. cerevisiae deletion strains, locus YOR144C, strain elg1, hits give low values 0.98 | S. cerevisiae deletion strains, locus YOR184W, strain ser1, hits give low values 0.986 | S. cerevisiae deletion strains, locus YOR265W, strain rbl2, hits give low values 0.993 | S. cerevisiae deletion strains, locus YOR270C, strain vph1, hits give low values 0.999 | S. cerevisiae deletion strains, locus YOR290C, strain snf2, hits give low values 0.95 | S. cerevisiae deletion strains, locus YOR316C, strain cot1, hits give low values 0.989 | S. cerevisiae deletion strains, locus YPL051W, strain arl3, hits give low values 0.953 | S. cerevisiae deletion strains, locus YPL055C, strain LGE1, hits give low values 1.04 | S. cerevisiae deletion strains, locus YPL078C, strain atp4, hits give low values 0.946 | S. cerevisiae deletion strains, locus YPL106C, strain sse1, hits give low values 0.938 | S. cerevisiae deletion strains, locus YPL240C, strain hsp82, hits give low values 1 | S. cerevisiae deletion strains, locus YPL241C, strain CIN2, hits give low values 1.01 | S. cerevisiae deletion strains, locus YPR119W, strain clb2, hits give low values 0.993 | S. cerevisiae deletion strains, locus YPR141C, strain kar3, hits give low values 0.967 | S. cerevisiae deletion strains, locus YPR163C, strain tif3, hits give low values 0.981 | S. cerevisiae deletion strains, locus YPR167C, strain met16, hits give low values 0.995 | S. cerevisiae deletion strains, strain wtn01, hits give low values 0.998 | S. cerevisiae strains, strain wild type, hits give low values 0.995
active: S. cerevisiae deletion strains, locus YLR113W, strain HOG1, hits give low values 0.248 | S. cerevisiae deletion strains, locus YNL183C, strain NPR1, hits give low values 0.507 | S. cerevisiae deletion strains, locus YNL250W, strain rad50, hits give low values 0.885 | S. cerevisiae deletion strains, locus YNL322C, strain KRE1 (second series), hits give low values 0.895 | S. cerevisiae deletion strains, locus YOR231W, strain MKK1, hits give low values 0.212 | S. cerevisiae deletion strains, locus YPL256C, strain CLN2, hits give low values 0.238
